Laboratory results as given in article PMC13494018.
Unmarked numbers belong to inactive results. How the calls were made is not given here.

B1: design_602_0a1f3d3d-7d26-454b-9b34-ebe8ef9bc7d4_1801_dldesign_0_cycle1_af2pred (protein)
chain: GKLVEEAKKALEEAKALAAKNPELAKMAEAALERFEKSLRAGLAAADGLASTAAKLGAEDPENAKLAELAGKAAELLFEAI
B2: design_602_0a1f3d3d-7d26-454b-9b34-ebe8ef9bc7d4_1947_dldesign_0_cycle1_af2pred (protein)
chain: ATEEEVKAAVRETIKAAKKYVEAGGDAKEAAEIAHKAQEAKAEGIASGKLDEAYAKVKKLAEEAKAKAEEVEK
B3: design_603_0b98da89-d791-4423-9b2d-fd1b7292da18_39_dldesign_0_cycle1_af2pred (protein)
chain: EETFKKAVEELLKIAKEVYKKDPKAGSAAAGEIYRGKAEYEATGNLEVGVEELQKAAEIIKKADKELGEKAKKIVEEAKKK
B4: design_603_0b98da89-d791-4423-9b2d-fd1b7292da18_227_dldesign_0_cycle1_af2pred (protein)
chain: DKLKEKAEKLKKEVEEEMKKMKKLVKEGKEEEAKAEAKKTKEIAEKAEKAGEEAIEKGDEESKKAGRDALATAERAKQAAKAVIK
B5: design_603_0b98da89-d791-4423-9b2d-fd1b7292da18_573_dldesign_0_cycle1_af2pred (protein)
chain: EELLKGAEEIKKKAEEVVKEIKKINPKLGEEAEKELKEAEKEGKKETPAVYIQKMQEALTYAKSLLIKAKKE
B6: design_602_0a1f3d3d-7d26-454b-9b34-ebe8ef9bc7d4_1603_dldesign_0_cycle1_af2pred (protein)
chain: KNTLEKAAEAIQAYREEATAYAKEISKKEGKEAGEKAYEEFKKKVKELIALAKADPEAGLKEATKLLEELKAK
B7: design_603_0b98da89-d791-4423-9b2d-fd1b7292da18_10_dldesign_0_cycle1_af2pred (protein)
chain: EKEKEELRKELLEKYEEVKKAVEEALKNASNPEVQAELAKVVHEFQELAAEVGAKYPEIAEEAKKLRKEAIEEAKKAVEKSK
B8: design_602_0a1f3d3d-7d26-454b-9b34-ebe8ef9bc7d4_1646_dldesign_0_cycle1_af2pred (protein)
chain: SEFKKKAKLISEAELLINRMAALSPEAAAGAKAILKLAEGGKQEEAEKKIKEIKAASPEEATKLAIEVGKKVAAE
B9: design_603_0b98da89-d791-4423-9b2d-fd1b7292da18_1135_dldesign_0_cycle1_af2pred (protein)
chain: SEELKELAKAVLEEFSKKVHELYELAAEKDKETSKKIKELAKKAAEYGKKAVEDYLKGEKKEEGEKYKKEAEKYFEEAKKLAE
B10: design_603_0b98da89-d791-4423-9b2d-fd1b7292da18_754_dldesign_0_cycle1_af2pred (protein)
chain: NDEEAKQKLAEAAAKLHEAAALAEYEGDEELAKKAREAAKELKAAAADPSLTAEEKAKLAEEAKKKAEEIIKKVEEK
B11: design_603_0b98da89-d791-4423-9b2d-fd1b7292da18_403_dldesign_0_cycle1_af2pred (protein)
chain: AAAAEERAAGLAGRARVLEKSGLRLAKLNPEQGELLAEFLREEAEADPIGAPHFRAAADRLLAEVRKYKE
B12: design_603_0b98da89-d791-4423-9b2d-fd1b7292da18_202_dldesign_0_cycle1_af2pred (protein)
chain: GSATVDALEKALDAREELLRLAKELPPERAELAEKLRAAAEELRETIRRAQKLSPEEGAALITAAAEKARALAKEVKAA
B13: design_602_0a1f3d3d-7d26-454b-9b34-ebe8ef9bc7d4_1422_dldesign_0_cycle1_af2pred (protein)
chain: DAFLKEAEKLKKKLTEELKKLKEEAKKLTPEVQKKVLEEVKEAEEALKKALELAKKGDKKEAGKAAQEALEKLAEARWLVNKAK
B14: design_602_0a1f3d3d-7d26-454b-9b34-ebe8ef9bc7d4_1707_dldesign_0_cycle1_af2pred (protein)
chain: AAAAEAFGKELAAMLDEAYDKSTEDLEKAKEVLAKLKAKAEAAPAEVAEYAKKALKTAKSIEDSIEIEEKLKK
B15: design_602_0a1f3d3d-7d26-454b-9b34-ebe8ef9bc7d4_1333_dldesign_0_cycle1_af2pred (protein)
chain: EKERKEKIAKILLESAKDAMKEAEKALKEGKAKKAMMLATLAVSSAKNAYDFGKEASKELAEEAKKALEEAKEMLKKVKKALE
B16: design_602_0a1f3d3d-7d26-454b-9b34-ebe8ef9bc7d4_1768_dldesign_0_cycle1_af2pred (protein)
chain: EEKERAKKFGEGYGEAQLDLAESAMKKATKPEEVKKAAETAAERARKRAKEGTPEEAEELLKAAEKIEKLGKEYLAKL
B17: design_603_0b98da89-d791-4423-9b2d-fd1b7292da18_74_dldesign_0_cycle1_af2pred (protein)
chain: KEKVKKLEEEAIKALKELSKYRDNPEKAAEYAEKLYEKAFEMGIPLSIASRAAKLAKEGEEGAKEGVKLIKEEAKKVIEE
B18: design_602_0a1f3d3d-7d26-454b-9b34-ebe8ef9bc7d4_1819_dldesign_0_cycle1_af2pred (protein)
chain: GSAIMDAQAKAVEIRTEAEKLAKEYKDLPTAKDFKKAAEIAREALKNGEEAIELSKKAEELLEKAKKKLKEELEKK
B19: design_603_0b98da89-d791-4423-9b2d-fd1b7292da18_1094_dldesign_0_cycle1_af2pred (protein)
chain: GKEEAEKKLKEAKEKVEEMEKKAKEIEENAKELSAEEIEKIAEEMRKEGEEAIKKAEEADPEKGKEIRKKASEAVHKIREAIAEAKA
B20: design_603_0b98da89-d791-4423-9b2d-fd1b7292da18_819_dldesign_0_cycle1_af2pred (protein)
chain: SAKEKASAALRAVATAAARDAKKRFPKIDKETANEFQKARMYAADPNEVAKGIEHLKAAAAKLGEIGKEYIAAADKVAALL
B21: design_603_0b98da89-d791-4423-9b2d-fd1b7292da18_996_dldesign_0_cycle1_af2pred (protein)
chain: SAAEERRKKGLELAEKRYAELEKLAKETEELNPELGKEAKKEAEEAKKYYEKAAEAPDSEVIDYVAKANEKRIKAEKLYKKAK
B22: design_603_0b98da89-d791-4423-9b2d-fd1b7292da18_1132_dldesign_0_cycle1_af2pred (protein)
chain: EEEASKKAREDADKISKEQKKIKENAKAAKAGTPEEAKAKYEEAKKAAEEIKKIDPDLGTFVLNNIKKWYA
B23: design_603_0b98da89-d791-4423-9b2d-fd1b7292da18_614_dldesign_0_cycle1_af2pred (protein)
chain: DEYVKKAKEAIKKAKEYVEEAKKYAEKGDIENAIKSVQKAQEEISAAYFYADQALKLDPEKGKKLKEEAEKVKEELEKVKEYIKAK
B24: design_603_0b98da89-d791-4423-9b2d-fd1b7292da18_572_dldesign_0_cycle1_af2pred (protein)
chain: SEKEEYLKKAKEEMEKLKAEILELMKKGNEYLPEASKLMAEMREIGAEAAFYVGPEADELRKKIMGEVLEAAKKYSG
B25: design_602_0a1f3d3d-7d26-454b-9b34-ebe8ef9bc7d4_1719_dldesign_0_cycle1_af2pred (protein)
chain: GLAEEYKKKAEEAEEKAFNSKNVEAAYYYLKASQYYNAAAIYTKKGEEYLEKAKESYEKGKEYEKKGEEIEKK
B26: design_603_0b98da89-d791-4423-9b2d-fd1b7292da18_450_dldesign_0_cycle1_af2pred (protein)
chain: MKKEEELKAKYKKAKELVEEKYKRAKEVVKNGTVEQGLAAAESLLEFGKHAGKSLEKAGDKEGGKEVKELAEKYYKELKEEAEKKA
B27: design_603_0b98da89-d791-4423-9b2d-fd1b7292da18_594_dldesign_0_cycle1_af2pred (protein)
chain: SMEEEAKKKLEEVKKEAEKVKKEAEKALKEAKATDKAKGLAAMAKVAAKAHEVRAEGDYYGKYDPEAAKIGKEVMEYVRAKAKEIEA
B28: design_603_0b98da89-d791-4423-9b2d-fd1b7292da18_78_dldesign_0_cycle1_af2pred (protein)
chain: MSENVKFASELIRKVVKEAKKIGKEKGASEEAKKKAIEEVAKAIDKISEAAQKGDKEKAKAIAEEAIKKIKKILEEGA
B29: design_603_0b98da89-d791-4423-9b2d-fd1b7292da18_1163_dldesign_0_cycle1_af2pred (protein)
chain: MEALKEIKELMKKAEEEAKKLAKSMGVEGAKEGLKVAEKYFSSIFDIAIEKLTPEEAKEALDIANKAAKEIKDYIDKAIAEK
B30: design_603_0b98da89-d791-4423-9b2d-fd1b7292da18_386_dldesign_0_cycle1_af2pred (protein)
chain: EKEEIIKRAKEAAERMKELAKKDPKYAEDAKKGKEVAEKAIEKAKESDKSLASAEALAESLELAVEYLEKKLKE
B31: design_603_0b98da89-d791-4423-9b2d-fd1b7292da18_215_dldesign_0_cycle1_af2pred (protein)
chain: MTEEEERALVRGAYRAAVEAAKDPANAADYLAKSKALADELIAKGSKKAIASAAFKLEGVAEAAAKDPATAEVAKAANATAKRLNAAL
B32: design_602_0a1f3d3d-7d26-454b-9b34-ebe8ef9bc7d4_1736_dldesign_0_cycle1_af2pred (protein)
chain: DLKEKVEKAEKILKKRKEKLEKAKEKGPKEAKKEAALAKEQMENLIEALKKILEEAKDDPETKAKAEKVIEEAKKLKEEAEKLEKE
B33: design_602_0a1f3d3d-7d26-454b-9b34-ebe8ef9bc7d4_1428_dldesign_0_cycle1_af2pred (protein)
chain: EEEEKKKKEYVEKIKKALKEVKEAGKKGTEEQKKLAAETADKLYELKAIAEFSNAEEAEKYAEKAEKLAKETLKKIKK
B34: design_602_0a1f3d3d-7d26-454b-9b34-ebe8ef9bc7d4_1902_dldesign_0_cycle1_af2pred (protein)
chain: DEKKKNLLRAAALTLEEAIEALDTDKNWGAALARSAARYAEEAGDEETAAIAREAAELAAAGGPEVAPEAKALLKEAAERLKKKI
B35: design_603_0b98da89-d791-4423-9b2d-fd1b7292da18_519_dldesign_0_cycle1_af2pred (protein)
chain: AAAQEEARKAAERAAKIMRRRGERTGDLEKAEEAAKRVAAALAEGRAAGSAAMAEALEEFAELEYEKRKEEKKKKEEALE
B36: design_603_0b98da89-d791-4423-9b2d-fd1b7292da18_768_dldesign_0_cycle1_af2pred (protein)
chain: KAFQAYNSSKALADNNVAVAKKLAEKGKLEEAEKAAKEGLERLKARAERLKGDPEAYKAAMKALEEYEKRAKEVVEEGKKAK
B37: design_602_0a1f3d3d-7d26-454b-9b34-ebe8ef9bc7d4_1408_dldesign_0_cycle1_af2pred (protein)
chain: AAAAAAAAKAALDLAKEQLKKAKEYKELAKKYKEEGNISKANSAEADAINAAHAAIVAATKAAADPKYAAEAKKVKDEAEKLEKEVLE
B38: design_602_0a1f3d3d-7d26-454b-9b34-ebe8ef9bc7d4_2169_dldesign_0_cycle1_af2pred (protein)
chain: SAFEILKVIEEKAKEVYEITKEENPKIAKKIAAAAYTAGVALGAGDEEEAKKVIEKGKALADKEGAEKGKKALEEAVEEVKKKAKE

Target: VTCN1, Q7Z7D3
Sequence (Q7Z7D3 whole entry): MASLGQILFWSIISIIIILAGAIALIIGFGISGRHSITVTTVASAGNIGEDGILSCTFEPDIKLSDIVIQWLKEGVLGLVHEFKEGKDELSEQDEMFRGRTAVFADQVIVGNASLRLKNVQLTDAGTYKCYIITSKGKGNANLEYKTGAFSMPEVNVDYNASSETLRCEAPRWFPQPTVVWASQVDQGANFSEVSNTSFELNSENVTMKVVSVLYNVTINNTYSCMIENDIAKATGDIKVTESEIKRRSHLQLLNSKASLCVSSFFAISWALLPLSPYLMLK

Row | Binder | binding in a display sort
1 | B1 | not found
2 | B2 | not found
3 | B3 | not found
4 | B4 | not found
5 | B5 | not found
6 | B6 | not found
7 | B7 | not found
8 | B8 | not found
9 | B9 | not found
10 | B10 | not found
11 | B11 | not found
12 | B12 | not found
13 | B13 | not found
14 | B14 | not found
15 | B15 | not found
16 | B16 | not found
17 | B17 | not found
18 | B18 | not found
19 | B19 | not found

Row | Binder | binding in a display sort
20 | B20 | not found
21 | B21 | not found
22 | B22 | not found
23 | B23 | not found
24 | B24 | not found
25 | B25 | not found
26 | B26 | not found
27 | B27 | not found
28 | B28 | not found
29 | B29 | not found
30 | B30 | not found
31 | B31 | not found
32 | B32 | not found
33 | B33 | not found
34 | B34 | not found
35 | B35 | not found
36 | B36 | not found
37 | B37 | not found
38 | B38 | not found
